Results from publication PMC7862700, “An all-to-all approach to the identification of sequence-specific readers for epigenetic DNA modifications on cytosine”.

Tests used:
Experiment in all cases: DAPPL (digital affinity profiling via proximity ligation, sequencing); 10 mM Tris-HCl pH 7.5, 50 mM NaCl, 1 mM DTT, 4% glycerol, room temperature, 30 min; GST-TFs on glutathione beads, 16-mer random dsDNA library, 0.1% formaldehyde crosslink after washing; high values mean tight binding
Settings in all cases: protein: recombinant; tags: N-terminal GST; dsDNA, one strand shown
ERF = biological target: T1, ERF (Homo sapiens, UniProt P50548 1-548)
T1 sequence: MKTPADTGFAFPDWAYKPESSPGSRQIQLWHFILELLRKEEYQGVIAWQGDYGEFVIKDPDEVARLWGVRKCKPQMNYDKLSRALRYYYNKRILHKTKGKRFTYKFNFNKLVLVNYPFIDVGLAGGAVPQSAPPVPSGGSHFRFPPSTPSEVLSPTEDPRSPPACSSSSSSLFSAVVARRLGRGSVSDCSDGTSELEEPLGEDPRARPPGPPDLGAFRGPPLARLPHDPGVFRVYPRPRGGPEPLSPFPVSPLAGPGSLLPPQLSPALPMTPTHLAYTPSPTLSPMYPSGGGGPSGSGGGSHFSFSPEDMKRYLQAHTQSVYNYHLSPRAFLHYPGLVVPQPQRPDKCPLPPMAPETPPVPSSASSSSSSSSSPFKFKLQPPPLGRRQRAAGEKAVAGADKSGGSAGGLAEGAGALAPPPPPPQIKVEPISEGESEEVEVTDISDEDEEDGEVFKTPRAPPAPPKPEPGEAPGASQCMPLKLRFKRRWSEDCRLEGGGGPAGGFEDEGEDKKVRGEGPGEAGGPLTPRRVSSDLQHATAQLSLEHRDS
Outline: (§1)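 GST fusions of human transcription factors were expressed in yeast and captured with glutathione beads. Once given DNA barcodes and pooled alongside a tag-only sample, they were incubated for 30 min at room temperature with 200 nmole of a random double-stranded 16-mer DNA library in Tris/NaCl/DTT/glycerol buffer, then washed, crosslinked (0.1% formaldehyde), proximity-ligated, PCR-amplified and sequenced on an Illumina NextSeq500. The binding signal of each hexamer is its read frequency for a factor divided by its frequency for the tag-only sample.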

ETV3L = biological target: T2, ETV3L (Homo sapiens, UniProt Q6ZN32 1-361)
T2 sequence: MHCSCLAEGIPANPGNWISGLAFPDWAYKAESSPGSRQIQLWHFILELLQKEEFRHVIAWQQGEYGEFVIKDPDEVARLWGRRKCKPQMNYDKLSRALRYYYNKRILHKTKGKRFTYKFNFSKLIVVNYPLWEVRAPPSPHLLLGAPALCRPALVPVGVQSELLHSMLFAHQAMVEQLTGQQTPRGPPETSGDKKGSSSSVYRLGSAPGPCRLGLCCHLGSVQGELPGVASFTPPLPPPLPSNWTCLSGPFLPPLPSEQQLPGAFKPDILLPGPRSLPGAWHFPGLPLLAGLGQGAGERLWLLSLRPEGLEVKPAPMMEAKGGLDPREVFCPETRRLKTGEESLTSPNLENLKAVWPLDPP
Outline: as §1

ETS2 = biological target: T3, ETS2 (Homo sapiens, UniProt P15036 1-469)
T3 sequence: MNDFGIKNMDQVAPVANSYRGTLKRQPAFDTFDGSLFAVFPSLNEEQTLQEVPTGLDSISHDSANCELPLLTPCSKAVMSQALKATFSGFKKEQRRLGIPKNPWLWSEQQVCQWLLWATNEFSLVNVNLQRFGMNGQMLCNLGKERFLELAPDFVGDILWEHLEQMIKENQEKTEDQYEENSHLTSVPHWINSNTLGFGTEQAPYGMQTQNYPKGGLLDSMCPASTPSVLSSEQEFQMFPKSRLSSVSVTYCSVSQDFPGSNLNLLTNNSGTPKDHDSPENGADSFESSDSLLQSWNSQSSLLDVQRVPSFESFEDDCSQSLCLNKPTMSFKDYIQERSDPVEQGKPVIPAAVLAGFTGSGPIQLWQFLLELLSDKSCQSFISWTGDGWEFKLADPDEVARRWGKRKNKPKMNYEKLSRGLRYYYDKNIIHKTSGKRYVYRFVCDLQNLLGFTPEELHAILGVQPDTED
Outline: as §1

SPDEF = biological target: T4, SPDEF (Homo sapiens, UniProt O95238 1-335)
T4 sequence: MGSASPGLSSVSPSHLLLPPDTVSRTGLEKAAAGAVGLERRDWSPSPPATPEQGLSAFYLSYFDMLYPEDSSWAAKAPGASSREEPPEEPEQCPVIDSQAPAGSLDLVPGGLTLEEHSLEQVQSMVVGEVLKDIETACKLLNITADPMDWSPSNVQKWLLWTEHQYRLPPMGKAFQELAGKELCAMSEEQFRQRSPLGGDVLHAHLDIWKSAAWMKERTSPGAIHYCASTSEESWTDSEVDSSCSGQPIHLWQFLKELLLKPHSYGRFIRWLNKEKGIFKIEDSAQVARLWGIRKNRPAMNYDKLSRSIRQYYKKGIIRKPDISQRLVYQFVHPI
Outline: as §1

ETV7 = biological target: T5, ETV7 (Homo sapiens, UniProt Q9Y603 1-341)
T5 sequence: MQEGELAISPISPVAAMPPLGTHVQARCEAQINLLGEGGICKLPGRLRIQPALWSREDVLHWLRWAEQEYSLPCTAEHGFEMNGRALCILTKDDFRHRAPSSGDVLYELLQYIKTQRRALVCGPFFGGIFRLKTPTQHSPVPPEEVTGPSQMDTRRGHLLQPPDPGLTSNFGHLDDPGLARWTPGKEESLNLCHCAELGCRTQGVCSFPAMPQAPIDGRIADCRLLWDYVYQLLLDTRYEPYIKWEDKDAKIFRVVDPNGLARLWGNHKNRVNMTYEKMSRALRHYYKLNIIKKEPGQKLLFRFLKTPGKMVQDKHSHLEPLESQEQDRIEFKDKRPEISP
Outline: as §1

ELF5 = biological target: T6, ELF5 (Homo sapiens, UniProt Q9UKW6-2 1-255)
T6 sequence: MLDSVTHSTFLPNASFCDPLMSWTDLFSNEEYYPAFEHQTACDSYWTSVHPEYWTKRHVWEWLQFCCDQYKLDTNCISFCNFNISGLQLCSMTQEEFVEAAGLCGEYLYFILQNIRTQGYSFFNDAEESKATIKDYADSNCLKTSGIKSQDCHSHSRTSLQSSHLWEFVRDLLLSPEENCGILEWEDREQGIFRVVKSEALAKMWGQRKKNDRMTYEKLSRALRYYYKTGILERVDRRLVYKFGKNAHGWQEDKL
Outline: as §1

ETV3 = biological target: T7, ETV3 (Homo sapiens, UniProt P41162-2 1-143)
T7 sequence: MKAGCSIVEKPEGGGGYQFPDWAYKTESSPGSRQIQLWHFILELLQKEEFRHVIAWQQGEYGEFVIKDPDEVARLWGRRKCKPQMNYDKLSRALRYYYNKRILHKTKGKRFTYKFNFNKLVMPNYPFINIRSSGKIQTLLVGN
Outline: as §1

ETV6 = ETV6 (Homo sapiens, UniProt P41212 1-452)
Chain of ETV6 (P41212 whole entry): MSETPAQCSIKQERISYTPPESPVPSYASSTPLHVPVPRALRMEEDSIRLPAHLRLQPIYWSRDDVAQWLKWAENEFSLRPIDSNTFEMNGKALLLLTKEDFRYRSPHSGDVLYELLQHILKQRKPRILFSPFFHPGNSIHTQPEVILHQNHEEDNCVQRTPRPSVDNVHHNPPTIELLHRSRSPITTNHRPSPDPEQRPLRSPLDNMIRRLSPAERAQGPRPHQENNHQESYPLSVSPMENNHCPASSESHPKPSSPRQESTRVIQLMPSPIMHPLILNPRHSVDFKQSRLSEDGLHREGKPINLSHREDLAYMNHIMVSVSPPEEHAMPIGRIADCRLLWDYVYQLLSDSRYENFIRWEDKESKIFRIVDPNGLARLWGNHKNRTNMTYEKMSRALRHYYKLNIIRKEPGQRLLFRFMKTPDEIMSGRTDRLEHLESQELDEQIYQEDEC
Outline: as §1

What does the source list for ATTTCG?
binding signal (ERF): 1.2 fold enrichment (6-mer frequency, TF over GST control); binding signal (ETV3L): 1.31 fold enrichment (6-mer frequency, TF over GST control); binding signal (ETS2): 1.3 fold enrichment (6-mer frequency, TF over GST control); binding signal (SPDEF): 1.27 fold enrichment (6-mer frequency, TF over GST control); binding signal (ETV7): 1.26 fold enrichment (6-mer frequency, TF over GST control); binding signal (ELF5): 1.27 fold enrichment (6-mer frequency, TF over GST control); binding signal (ETV3): 1.27 fold enrichment (6-mer frequency, TF over GST control); binding signal (ETV6): 1.35 fold enrichment (6-mer frequency, TF over GST control)

With CTTAAC as the sequence, how does the binding signal (ERF) read?
Its binding signal is 1.3 fold enrichment (6-mer frequency, TF over GST control).

And the binding signal (ETV3L)?
Its binding signal is 1.22 fold enrichment (6-mer frequency, TF over GST control).

And the binding signal (ETS2)?
The binding signal was 1.3 fold enrichment (6-mer frequency, TF over GST control).

And the binding signal (SPDEF)?
The binding signal was 1.36 fold enrichment (6-mer frequency, TF over GST control).

What about the binding signal (ETV7) of the same sequence?
The binding signal was 1.29 fold enrichment (6-mer frequency, TF over GST control).

What about the binding signal (ELF5) of the same sequence?
The binding signal was 1.31 fold enrichment (6-mer frequency, TF over GST control).

What about the binding signal (ETV3) of the same sequence?
The binding signal was 1.3 fold enrichment (6-mer frequency, TF over GST control).

And the binding signal (ETV6)?
The binding signal was 1.29 fold enrichment (6-mer frequency, TF over GST control).

What does the source list for TGTATG?
binding signal (ERF): 1.31 fold enrichment (6-mer frequency, TF over GST control); binding signal (ETV3L): 1.23 fold enrichment (6-mer frequency, TF over GST control); binding signal (ETS2): 1.26 fold enrichment (6-mer frequency, TF over GST control); binding signal (SPDEF): 1.35 fold enrichment (6-mer frequency, TF over GST control); binding signal (ETV7): 1.19 fold enrichment (6-mer frequency, TF over GST control); binding signal (ELF5): 1.22 fold enrichment (6-mer frequency, TF over GST control); binding signal (ETV3): 1.29 fold enrichment (6-mer frequency, TF over GST control); binding signal (ETV6): 1.16 fold enrichment (6-mer frequency, TF over GST control)

Which binding signal (ERF) does the source give for ATCAAC here?
Its binding signal is 1.15 fold enrichment (6-mer frequency, TF over GST control).

And the binding signal (ETV3L)?
Its binding signal is 1.23 fold enrichment (6-mer frequency, TF over GST control).

And the binding signal (ETS2)?
The binding signal was 1.18 fold enrichment (6-mer frequency, TF over GST control).

What about the binding signal (SPDEF) of the same sequence?
The binding signal was 1.06 fold enrichment (6-mer frequency, TF over GST control).

And the binding signal (ETV7)?
Its binding signal is 1.02 fold enrichment (6-mer frequency, TF over GST control).

What about the binding signal (ELF5) of the same sequence?
The binding signal was 1.02 fold enrichment (6-mer frequency, TF over GST control).

And the binding signal (ETV3)?
Its binding signal is 1.12 fold enrichment (6-mer frequency, TF over GST control).

And the binding signal (ETV6)?
Its binding signal is 1.1 fold enrichment (6-mer frequency, TF over GST control).

For CTTTGT, which binding signal (ERF) is on record?
The binding signal was 1.3 fold enrichment (6-mer frequency, TF over GST control).

What about the binding signal (ETV3L) of the same sequence?
The binding signal was 1.41 fold enrichment (6-mer frequency, TF over GST control).

And the binding signal (ETS2)?
The binding signal was 1.24 fold enrichment (6-mer frequency, TF over GST control).

And the binding signal (SPDEF)?
Its binding signal is 1.21 fold enrichment (6-mer frequency, TF over GST control).

And the binding signal (ETV7)?
Its binding signal is 1.36 fold enrichment (6-mer frequency, TF over GST control).

And the binding signal (ELF5)?
Its binding signal is 1.24 fold enrichment (6-mer frequency, TF over GST control).

And the binding signal (ETV3)?
The binding signal was 1.32 fold enrichment (6-mer frequency, TF over GST control).

What about the binding signal (ETV6) of the same sequence?
The binding signal was 1.31 fold enrichment (6-mer frequency, TF over GST control).

Which results are given for CCTTAG?
binding signal (ERF): 1.22 fold enrichment (6-mer frequency, TF over GST control); binding signal (ETV3L): 1.26 fold enrichment (6-mer frequency, TF over GST control); binding signal (ETS2): 1.27 fold enrichment (6-mer frequency, TF over GST control); binding signal (SPDEF): 1.24 fold enrichment (6-mer frequency, TF over GST control); binding signal (ETV7): 1.21 fold enrichment (6-mer frequency, TF over GST control); binding signal (ELF5): 1.29 fold enrichment (6-mer frequency, TF over GST control); binding signal (ETV3): 1.27 fold enrichment (6-mer frequency, TF over GST control); binding signal (ETV6): 1.23 fold enrichment (6-mer frequency, TF over GST control)

Which binding signal (ERF) does the source give for TAACAT here?
Its binding signal is 1.33 fold enrichment (6-mer frequency, TF over GST control).

What about the binding signal (ETV3L) of the same sequence?
The binding signal was 1.32 fold enrichment (6-mer frequency, TF over GST control).

And the binding signal (ETS2)?
Its binding signal is 1.28 fold enrichment (6-mer frequency, TF over GST control).

And the binding signal (SPDEF)?
The binding signal was 1.34 fold enrichment (6-mer frequency, TF over GST control).

And the binding signal (ETV7)?
The binding signal was 1.3 fold enrichment (6-mer frequency, TF over GST control).

And the binding signal (ELF5)?
Its binding signal is 1.35 fold enrichment (6-mer frequency, TF over GST control).

What about the binding signal (ETV3) of the same sequence?
The binding signal was 1.26 fold enrichment (6-mer frequency, TF over GST control).

What about the binding signal (ETV6) of the same sequence?
Its binding signal is 1.4 fold enrichment (6-mer frequency, TF over GST control).

Which binding signal (ERF) does the source give for ATCCTA here?
The binding signal was 1.34 fold enrichment (6-mer frequency, TF over GST control).

What about the binding signal (ETV3L) of the same sequence?
The binding signal was 1.32 fold enrichment (6-mer frequency, TF over GST control).

And the binding signal (ETS2)?
The binding signal was 1.43 fold enrichment (6-mer frequency, TF over GST control).

And the binding signal (SPDEF)?
The binding signal was 1.72 fold enrichment (6-mer frequency, TF over GST control).

What about the binding signal (ETV7) of the same sequence?
The binding signal was 1.37 fold enrichment (6-mer frequency, TF over GST control).

And the binding signal (ELF5)?
Its binding signal is 1.45 fold enrichment (6-mer frequency, TF over GST control).

What about the binding signal (ETV3) of the same sequence?
The binding signal was 1.33 fold enrichment (6-mer frequency, TF over GST control).

And the binding signal (ETV6)?
Its binding signal is 1.34 fold enrichment (6-mer frequency, TF over GST control).
